Measured values as given in PubChem BioAssay AID463173 (ICCB-Longwood Screening Facility, Harvard Medical School, 2010).
Out of some 52,000 compounds screened, about 1,700 (3.3%) were called active. The entries come from a sample that favours actives as a whole. A number with no mark means an inactive call. Rule as the data show it: active = survival mostly below about 52% (no sharp cut-off); inactive = mostly above about 56%.

Test system: Wild type
Assay: S. aureus survival, RN4220 and DeltatarO strains – OD600, teichoic acid synthesis inhibitors, primary screen (AID 463173)
Conditions: S. aureus RN4220 wild type/DeltatarO growth, OD600, 18 h, active compounds read low, screened at 18.75 µg/mL (by protocol)

Row | Structure (SMILES) | survival
1 | O=C(Nc1ncn[nH]1)C(F)(F)C(F)F | 108%
2 | Cc1ccc(C)c(CN2CCCN(Cc3ccccc3C)S2(=O)=O)c1 | 76%
3 | Cn1cc(CN(C(=O)Nc2ccccc2)C2CCCCC2)c2ccccc21 | -1% (active)
4 | COc1cccc(C(=O)N2CC(C)OC(C)C2)c1 (stereo unspecified) | 107%
5 | Cc1ccc(NS(=O)(=O)c2cn(C)c(C)n2)c(Br)c1 | 88%
6 | Cc1cc[n+](CC(=O)N2CCCCC2)cc1 | 116%
7 | Cc1oc2ncn(C)c(=O)c2c1C(=O)N1CCN(c2cccc(C(F)(F)F)c2)CC1 | 82%
8 | CCn1c(C(=O)NCc2ccccc2Br)cc2oc3ccccc3c21 | 36%
9 | CCOC(=O)c1cc(S(=O)(=O)N2CCN(c3ccccc3OC)CC2)[nH]n1 | 124%
10 | Cc1ccc(C(=O)NCCSc2c(C)[nH]c3ccccc23)cc1C | 19% (active)
11 | Cc1cc2c(cc1S(=O)(=O)CCC(=O)N1CCCCC1C)OCC(=O)N2 (stereo unspecified) | 85%
12 | CC(=O)Nc1ccc(NC(=O)CCNS(=O)(=O)c2cccc3nsnc23)cc1 | 89%
13 | O=C(CCC(=O)N1CCOc2ccccc21)NCc1cccs1 | 83%
14 | COc1ccc(C2=C(C)C(=O)N(Cc3ccc(C(=O)NCc4ccccc4C)cc3)S2(=O)=O)cc1 | 66%
15 | COc1cc(C2NC(=O)NC(C)=C2C(=O)Nc2cc(C)cc(C)c2)ccc1O (stereo unspecified) | 69%
16 | CCOC(=O)c1cc(-c2ccccc2)n(-c2cccc(C(=O)Nc3cccc(C(C)=O)c3)c2)c1C | 70%
17 | Cc1ccc2nc(N3CCC(C(=O)N4CCN(c5cccc(C)c5C)CC4)CC3)[nH]c2c1 | 76%
18 | CCOC(=O)C1CCCN(C(=O)c2cc3c(Cl)nc4ccccc4c3s2)C1 (stereo unspecified) | 41%
19 | c1ccc(-c2cc3ccsc3s2)cc1 | 111%
20 | CC1CCN(c2nc3ccccc3nc2SCC(=O)Nc2ccccc2C(C)C)CC1 | -16% (active)
21 | CCC(=O)Nc1ccc(-c2nc3ncccc3o2)cc1C | 85%
22 | COc1ccccc1CNC(=O)c1cnc2sc(N3CCOCC3)nn2c1=O | 153%

Row | Structure (SMILES) | survival
23 | Cc1nc2ccn(Cc3cccs3)c(=O)c2cc1C(=O)NCc1ccc(Br)cc1 | 82%
24 | COc1cccc(NC(=O)c2c(C)nn(-c3cccc(C)c3)c2-n2cccc2)c1 | 0% (active)
25 | Cc1ccccc1NC(=O)c1ccccc1NC(=O)c1ccccc1F | 89%
26 | Cc1ccc(CNC(=O)C2COc3ccccc3C2)cc1 (stereo unspecified) | 121%
27 | CCn1c(CN2CCCCC2)nc2cc(NC(=O)COc3ccc([N+](=O)[O-])cc3)ccc21 | 79%
28 | O=C(c1cc2ccc3cccnc3c2[nH]1)N1CCN(c2ccccc2)CC1 | 59%
29 | O=C(CCc1ccccc1)NCc1nc2cccnc2n1Cc1ccc(F)cc1 | -6% (active)
30 | COc1ccc(-c2noc(N3CCN(c4cccc(Cl)c4)CC3)n2)cc1OC | 73%
31 | COc1ccc(C(=O)/C=C/c2cn(CC(O)CN3CCCCCC3)c3ccccc23)cc1OC (stereo unspecified) | 96%
32 | O=C(O)CCc1ccc(-c2ccccc2)n1Cc1ccco1 | 103%
33 | O=C(NCCCN1CCN(c2ccc(F)cc2)CC1)Nc1ccc(Cl)cc1 | 64%
34 | CCOc1ccc(Nc2ncnc3c2cnn3-c2ccc(F)cc2)cc1 | 60%
35 | Cc1ccc(Cl)cc1N(C)C(=O)c1cc2c(Cl)nc3ccccc3c2s1 | 70%
36 | COCCCNC(=O)c1ccc2c(c1)N(Cc1ccccc1)C(=O)c1ccccc1S2 | 75%
37 | Cc1ccc(NC(=O)N(Cc2cn(C)c3ccccc23)C2CCCCC2)cc1C | -1% (active)
38 | O=C(Cn1ccc2cc(S(=O)(=O)N3CCCCC3)ccc21)NCCc1ccccc1Cl | -6% (active)
39 | COc1ccc(NC(=O)Cn2c(=O)oc3cc(S(=O)(=O)N4CCCC4)ccc32)cc1OC | 79%
40 | CCOC(=O)c1cnc2ccc(OCC)cc2c1N1CCN(c2cccc(Cl)c2)CC1 | -9% (active)
41 | Cc1cc(C)c(NS(=O)(=O)c2ccc3c(c2)CC(C)N3C(=O)C2CCC2)c(C)c1 (stereo unspecified) | 64%
42 | CCCN1CCN(C(=O)Cn2c(-c3cccs3)cc3cc(F)ccc32)CC1 | 85%
43 | Cc1cccc(NC(=O)N2CCC(CN3CCc4ccccc4C3)CC2)c1C | -4% (active)
44 | Cc1ccc(Cn2c(=O)n(Cc3ccccc3Cl)c(=O)c3ccccc32)cc1 | 56%

Row | Structure (SMILES) | survival
45 | COc1ccccc1N1CCN(CC(O)COc2cc(C)cc(C)c2)CC1 (stereo unspecified) | 82%
46 | CCCCN(CCCNC(=O)c1cc(Nc2ccc(OC)c(OC)c2)nc2ccccc12)Cc1ccccc1 | 79%
47 | Cc1nn(C)c2c1c(-c1ccccc1)cc(=O)n2CC(=O)NC(C)C | 70%
48 | CCOCCc1nn2c(=O)cc(COC(=O)c3ccco3)nc2s1 | 85%
49 | CCCn1c(N2CCN(Cc3ccc(Cl)cc3)CC2)nc2ccccc21 | 123%
50 | CCN(CC)C(=O)c1sc2c(c1C)c(=O)n(Cc1ccccc1)c(=O)n2Cc1ccc(Cl)cc1 | 73%
51 | CCOc1ccc(C(=O)Nc2ccc(OCc3cc(=O)n4cccc(C)c4n3)cc2)cc1 | 14% (active)
52 | OC1N(CN2CCN(c3ccccc3F)CC2)c2ccccc2C12OCCCO2 (stereo unspecified) | 104%
53 | CCN1C(=O)C(O)(C(C)C(=O)c2ccccc2)c2ccccc21 (stereo unspecified) | 111%
54 | COc1ccc(CNC(=O)c2ccc3nc(CCc4ccccc4)oc3c2)cc1OC | 71%
55 | COc1ccc(CNC(=O)c2cc3sccc3n2CC(=O)c2ccccc2)cc1 | 110%
56 | CC1=C(C(=O)Nc2ccccc2)C(c2cccn2C)n2ncnc2N1 (stereo unspecified) | 76%
57 | CC1=C(c2ccc(C)c(C)c2)S(=O)(=O)N=C1N1CCC(C(=O)N2CCC(C)CC2)CC1 | 81%
58 | COc1cc2c(cc1NS(=O)(=O)c1cccc(C#N)c1)n(C)c(=O)n2C | 76%
59 | O=C(Nc1cccc(Cl)c1)c1c(NC(=O)C(F)(F)F)sc2c1CCCC2 | -2% (active)
60 | CCOC(=O)N1CCC(NC(=O)c2cnn(-c3ccc(F)cc3F)c2C2CCN(C(=O)OC(C)(C)C)CC2)CC1 | 82%
61 | CCCCCn1c(CCNC(=O)c2cccc(C)c2)nc2ccccc21 | 2% (active)
62 | Cc1cccc(CCNC(=O)Cn2ncc3c(=O)oc4ccccc4c32)c1 | 76%
63 | COc1ccc(-c2nc3ccccc3o2)cc1NC(=O)COc1ccc(C(C)(C)C)cc1 | 2% (active)
64 | CCc1cccc(CC)c1NC(=O)CN(C)S(=O)(=O)c1ccc2c(c1)n(C)c(=O)c(=O)n2C | 81%
65 | Cc1ccc(C)c(Cn2c(=O)n(-c3ccc(Cl)cc3)c(=O)c3c(C)c(C)sc32)c1 | 73%
66 | CCOC(=O)C1CCN(S(=O)(=O)c2ccc3c(c2)NC(=O)C(C)C(=O)N3)CC1 (stereo unspecified) | 114%

Row | Structure (SMILES) | survival
67 | CCc1ccc(NC(=O)[C@H](CSCc2ccccc2)N2Cc3ccccc3C2=O)cc1 | 79%
68 | CC(C)NC(=O)CCSc1nc(-c2ccc3c(c2)OCO3)cc(C(F)(F)F)n1 | 77%
69 | Cc1ccc(NC(=O)c2c(C)oc3ccc(O)c(CN4CCCCC4)c23)cc1 | 86%
70 | CCCc1ccc(-c2ccc(C(=O)Oc3ccc(Br)cc3)cc2)nc1 | 140%
71 | Cc1cccc(-c2cc3nc(-c4ccccc4)cc(=O)n3[nH]2)c1 | 93%
72 | CCc1ccc(NCc2cc3cc4c(cc3n(CC(=O)Nc3ccc(C)cc3)c2=O)OCO4)cc1 | 113%
73 | CCCN(C(=O)CCc1nc(-c2ccc(C)cc2)no1)c1ccc(OCC)cc1 | 0% (active)
74 | CCCn1c(NCc2ccccc2C)nc2ccccc21 | 95%
75 | Cc1ccc2nc(/C(C#N)=C/c3ccccc3F)[nH]c2c1 | 46%
76 | Cc1oc2ncn(CC(C)C)c(=O)c2c1C(=O)Nc1cccc(C(F)(F)F)c1 | -3% (active)
77 | CCCCCn1c(CCCNC(=O)c2ccccc2OC)nc2ccccc21 | 68%
78 | Cc1cccc(CNC(=O)c2ccc3c(c2)N(C)C(=O)C2CCCCN32)c1 (stereo unspecified) | -3% (active)
79 | Cc1ccc2nc(/C(C#N)=C/c3cccc(Br)c3)[nH]c2c1 | -11% (active)
80 | CCOC(=O)c1cnc2ccc(C)cc2c1Nc1ccc(OCc2ccccc2Cl)cc1 | 4% (active)
81 | COc1ccccc1OCC(=O)N1CCC(c2nc3ccccc3o2)CC1 | -12% (active)
82 | Cc1ccc2c(c1)sc1nc(=O)n(-c3ccc(Cl)cc3)c(=O)n12 | 77%
83 | CC(=O)Nc1ccc2nc(SCCOc3ccccc3Cl)sc2c1 | 9% (active)
84 | CCOC(=O)N1CCN(C(=O)c2cnn(-c3cccc(F)c3)c2-n2cccc2)CC1 | 81%
85 | Cc1oc(-c2ccccc2)nc1CSc1nnc(C)n2c1cc1sccc12 | 83%
86 | CCOC(=O)c1cnc2c(ccc3ccccc32)c1Nc1cccc(Cl)c1 | 23%
